Bioassay records as filed in PubChem.
697 NFkB inh: inhibitors of the PMA/ionomycin-induced NF-kB reporter in 697 B cells; 697 B-cell NF-kB luciferase reporter, 16 h; inhibition, % at 4 µM; AID 435022; 330,000 compounds, 0.33% hits; in the data active = inhibition above about 35%
Gli-Sufu antag: Gli-Sufu pathway antagonism | Sufu-KO-LIGHT fibroblasts, Gli luciferase reporter luminescence | inhibition, % at 5 µM | 340,000 compounds, 0.74% hits | AID 588413;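 active = inhibition above about 55%, limit read from the data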;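 note: 0% = DMSO-treated cells and 100% = wells with medium but no cells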
Jurkat NFkB inh: inhibitors of the PMA/ionomycin-induced NF-kB reporter in Jurkat cells | PMA/ionomycin-induced NF-kB luciferase reporter, luminescence | 330,000 compounds, 0.53% hits | AID 435003 | inhibition, % at 4 µM; in the data active = inhibition above about 50%
Beta apoptosis: blocks beta cell apoptosis | INS-1E cytokine-induced death, ATP luminescence, 48 h; percent of positive-control rescue, neutral wells zero | protection from apoptosis, % (test concentration not listed) | 300,000 compounds, 0.8% hits;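 active = Every replicate reaches about 75%, or at least half do and their mean reaches it too, limit read from the data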;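 note: 0% = cytokine-treated negative control wells and 100% = positive control rescue; higher means more ATP so stronger rescue from cytokine killing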
Mdm2 MdmX PPI: disrupts the human Mdm2-MdmX interaction; O15151+Q00987; SaOS-2 split-luciferase Mdm2/MdmX complementation, luminescence; inhibition, % at 8 µM; 330,000 compounds, 3% hits; AID 485346;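 active = inhibition of at least 50% at 8 µM in the primary screen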
Target sequence (O15151 whole entry, looked up): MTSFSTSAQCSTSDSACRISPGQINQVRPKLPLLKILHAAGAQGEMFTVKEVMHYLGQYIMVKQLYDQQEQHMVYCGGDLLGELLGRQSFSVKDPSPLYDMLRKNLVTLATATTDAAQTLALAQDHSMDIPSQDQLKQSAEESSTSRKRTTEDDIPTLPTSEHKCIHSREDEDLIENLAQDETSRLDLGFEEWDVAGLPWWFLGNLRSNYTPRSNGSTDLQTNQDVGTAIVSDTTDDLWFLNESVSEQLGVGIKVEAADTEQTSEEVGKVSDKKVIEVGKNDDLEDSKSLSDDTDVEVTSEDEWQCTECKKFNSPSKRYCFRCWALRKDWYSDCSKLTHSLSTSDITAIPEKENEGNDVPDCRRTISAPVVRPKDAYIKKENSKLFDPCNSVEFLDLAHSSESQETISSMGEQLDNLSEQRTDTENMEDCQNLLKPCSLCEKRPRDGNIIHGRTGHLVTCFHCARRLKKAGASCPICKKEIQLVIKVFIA
Target sequence (Q00987 whole entry, looked up): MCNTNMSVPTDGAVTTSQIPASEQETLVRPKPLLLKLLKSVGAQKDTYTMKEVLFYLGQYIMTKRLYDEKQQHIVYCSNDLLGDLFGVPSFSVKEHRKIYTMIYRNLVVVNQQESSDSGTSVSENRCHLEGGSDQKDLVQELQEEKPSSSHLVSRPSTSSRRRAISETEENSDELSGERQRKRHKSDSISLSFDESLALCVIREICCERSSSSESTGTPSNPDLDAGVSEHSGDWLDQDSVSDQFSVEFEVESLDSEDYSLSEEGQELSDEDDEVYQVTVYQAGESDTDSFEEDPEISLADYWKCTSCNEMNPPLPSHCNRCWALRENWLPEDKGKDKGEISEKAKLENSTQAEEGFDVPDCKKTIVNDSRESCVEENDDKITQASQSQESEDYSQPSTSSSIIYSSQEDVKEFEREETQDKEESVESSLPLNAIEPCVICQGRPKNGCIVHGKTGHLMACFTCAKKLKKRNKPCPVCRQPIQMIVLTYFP
CSC inhib: blocks cancer stem cells; cancer stem cell-like cells viability, luminescence; inhibition, % at 7.5 µM; 300,000 compounds, 1.1% hits; in the data active = inhibition above about 75%; tested in HMLE shEcad cells
* marks the source's active call; other numbers are inactive results; ? = inconclusive; . = no result shown; ! = not active in a repeat. Shown are actives, neighbours in structure and some others; about 4.5% of the full set was active somewhere.

SMILES	697 NFkB inh	Gli-Sufu antag	Jurkat NFkB inh	Beta apoptosis	Mdm2 MdmX PPI	CSC inhib
COc1ccc(-c2c(C#N)c(SCC(=O)c3cc4ccccc4oc3=O)nc(C)c2C(=O)Nc2ccccc2)cc1	28	14	9	5	-3	105*
COCC1CCCN(C(=O)c2cc(COc3ccc4ncccc4c3)on2)C1 (centres undefined)	16	56*	47	72	14	6
Cc1nn(C)c(C)c1CN(C)C(=O)c1nn2c(c1Br)NC(c1cccs1)CC2C(F)(F)F (centres undefined)	11	12	6	-1	8	-8
Cc1cccc(OCC(=O)Nc2ccccc2N2CCCC2)c1C	-26	5	4	-3	11	80*
Cc1cc(NC(=O)c2cccs2)n(-c2nc3ccccc3[nH]2)n1	-5	.	2	50	40	54
C/C(=N\NC(=O)c1ccc(OC2CCCC2)cc1)c1ccc(O)cc1	15	9	12	.	20	-3
C=C(C)COC(=O)C1CC2OC2CC1C(=O)OCC(=C)C (centres undefined)	.	-2	.	.	.	.
N#CC(C#N)=C1C=CC=CN1/C(=C\c1ccco1)C(=O)c1ccc(Br)cc1	.	16	.	101*	.	-90
CC1Nc2ccc(C(=O)NC3CCCCC3)cc2NC1=O (centres undefined)	12	-25	8	0	7	-10
O=C(Nc1cc(S(=O)(=O)N2CCOCC2)ccc1N1CCCC1)c1ccccc1C(F)(F)F	.	7	.	.	.	.
C[C@H](NC(=O)C1CC(=O)N(c2ccc3c(c2)OCCO3)C1)C(=O)N1CCCCC1 (some centres undefined)	14	-8	-6	-2	3	-6
Cc1cccc(-c2noc(CCC(=O)NCc3ccco3)n2)c1	17	0	5	3	-13	1
CCOC(=O)c1c(N)sc2c(OCC)c(Br)ccc12	2	-4	3	10	2	79*
COc1ccc(S(=O)(=O)N2CN3CCN(C3)C2)cc1OC	15	3	-1	-1	20	0
CN(C)CCNc1ccc2ncn3c4ccc(O)cc4c(=O)c1c23	.	25	.	.	.	.
CC[C@H](C)Cc1cn([C@@H](CCCCNC(=O)OC(C)(C)C)C(=O)NCCCCCCCCCCC(=O)N2CCN(C(=O)OC(C)(C)C)CC2)nn1	-69	28	15	82*	10	15
Fc1cccc(F)c1/C=C/c1ccc2ccccc2n1	-142	-68	-150	6	-174	28
CC(O)C(NS(=O)(=O)c1ccc2ccccc2c1)C(=O)OCC(=O)Nc1ccccc1OC(F)F (centres undefined)	.	-1	.	.	.	.
CCCN1CCN(C(=O)c2oc3ccccc3c2NC(=O)C2CC2)CC1	-15	39	14	-1	-8	-12
Cc1ccc(S(=O)(=O)Nc2ccc(C(OC(=O)c3ccccc3[N+](=O)[O-])(C(F)(F)F)C(F)(F)F)cc2)cc1	-21	5	-7	110*	13	107*
CC1(C)[C@@H](O)CC[C@]2(C)C3C(O)C=C4[C@H]5C[C@@](C)(CO)CC[C@]5(C)CC[C@]4(C)[C@]3(C)CC[C@@H]12 (some centres undefined)	6	3	6	-1	-21	126*
CC(=NNC(=S)N(Cc1ccccn1)Cc1ccccn1)c1cnccn1	.	90*	.	.	.	.
Cc1csc(=O)n1CC(=O)OCC(=O)c1ccc(Br)cc1	9	-5	-2	.	26	-5
O=[N+]([O-])c1ccc(COc2ccc(-c3[nH]ncc3-c3ccccc3)c(O)c2)cc1	3	4	-2	25	27	118*
CCN(CC)C(=O)COc1coc(CN2CCN(c3ccccc3F)CC2)cc1=O	-16	-5	6	.	17	-15
SMILES	697 NFkB inh	Gli-Sufu antag	Jurkat NFkB inh	Beta apoptosis	Mdm2 MdmX PPI	CSC inhib
CC(=O)NC(C)c1cc(Cl)c2cccnc2c1O (centres undefined)	-3	3	-3	92*	40	47
COc1ccccc1NC(=O)c1cc2cc(Br)ccc2cc1O	.	-2	.	?	.	106*
O=C1/C(=C\c2ccc(O)c(O)c2)SC(=S)N1Cc1ccccc1	-58	3	-22	-1	40	104*
C/C(=N/NC(=O)c1ccc(-c2ccccc2)cc1)c1cc(O)cc(O)c1	6	0	9	0	7	96*
CN(C)Cc1ccccc1Sc1ccc2c(c1)CCCC2	-30	7	-3	.	20	37
COc1ccc(CCNC(=O)c2ccc3nc(N4CCCCC4)sc3c2)cc1OC	-113	-65	-9	3	-5	2
Cc1nc2ccccc2c(=O)n1/N=C/c1ccc(O)cc1O	-18	-1	6	-5	10	7
Cc1nc(C(=O)NNC(=O)c2c(-c3c(Cl)cccc3Cl)noc2C)cs1	-20	1	-2	86*	30	35
C[C@@H]1COC(=O)[C@H](Cc2ccc(F)cc2)C/C=C\C[C@@H](CC(=O)N[C@H](CO)Cc2ccccc2)C(=O)N1	-3	5	-2	2	-21	9
CC(=O)n1c2c(c3ccccc31)OC(N)=C(C#N)C2c1cccc(Cl)c1Cl (centres undefined)	-18	2	2	15	37	76*
O=C(CN1CCCCCC1)Nc1cc(C(F)(F)F)ccc1Cl	11	1	-12	0	-10	11
Cc1c(Br)ccc(NC(=O)Cn2nc(-c3cccs3)ccc2=O)c1C	5	-2	-3	-7	5	5
CC1CC1C(=O)N1CCN(S(=O)(=O)c2cc(C(F)(F)F)cc(C(F)(F)F)c2)CC1 (centres undefined)	7	0	-9	3	18	79*
Cc1ccc(S(=O)(=O)N2CCC(NC(=O)OC(C)C)CC2)cc1	-8	5	1	-6	3	-12
O=C1CC/C=C\C[C@@H](CC(=O)N(CCO)Cc2ccccc2)C(=O)NC[C@@H](c2ccccc2)O1	3	-3	-4	-5	6	-20
COc1cc(CN2CCN(CC#Cc3ccccc3)CC2CCO)cc(OC)c1 (centres undefined)	0	57*	-2	3	10	8
COc1cccc(-c2sc3ccc(OC)cc3c2-c2ccc(O)cc2)c1	-1	16	1	4	15	129*
COC(=O)c1ccc(NS(=O)(=O)c2ccc(-c3cc(C)no3)s2)cc1	-10	-1	-4	-2	11	-11
CCOC(=O)c1ccc(N=c2sc(C(=O)OC)cc(=O)n2CCCN2CCOCC2)cc1	4	12	0	-1	12	101*!
COc1cc2c(cc1NC(=O)Nc1ccc(C)cc1)oc1ccccc12	-13	-29	-8	7	8	88*
